± gives the standard deviation. Where only a bound is given, the exact number is not on record here.

This experiment relates to MILI (PIWIL2) piRISC loaded with piRNA #1 (26 nt). The experiment is described as follows: pre-steady-state target cleavage rate (min^-1); guide: piRNA #1 5'p-UGAGGUAGUAGGUUGUAUAGUAUCCA; MIWI and MILI are mouse PIWI proteins and EfPiwi is from a freshwater sponge; tags in brackets are library labels; higher = faster piRNA-guided slicing of the target. The settings on record: auxiliary factor: 500 nM mouse GTSF1. The procedure:
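Cleave-'n-Seq: a library of target RNAs (target site embedded in constant flanks, ACAGCATTCCGCGTTAGTGATATCCG... 5' flank; DNA-blocked outside the site) at 0.1 nM was incubated with 1 nM active mouse MILI or MIWI piRISC (synthetic 5'-monophosphorylated piRNA guide) with or without 500 nM mouse GTSF1 at 33 °C for 1 min to 16 h. Uncleaved targets were sequenced and normalised to non-target controls, and the pooled three trials were fitted to a burst-and-steady-state model to give the pre-steady-state cleavage rate (min^-1; k3 is constrained to at most 1e-4). Sequence is the target site only; target names encode pairing extent (gX:gY) and contiguous / 1-mismatch / 2-mismatch / bulge geometry. Fits with R² ≤ 0 are excluded.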
With GGAGACCUUACUAUACACCCUACUACCUCA, the “pre-steady-state target cleavage rate” value was 0.058 ± 0.0099. GGAGACCAGUACUAUACAACCUACUACCUCA: the “pre-steady-state target cleavage rate” value amounted to 0.177 ± 0.021. As to GGAGAGGUUACUAUACAACCUACUAGCUCA, the “pre-steady-state target cleavage rate” value was determined as 0.00459 ± 0.0029.

Take GGAGAGGAUACUAUUCAACCUACUACCUCA: the “pre-steady-state target cleavage rate” value came out at 0.178 ± 0.011.

GGAGUGGAUACUAUACUACCUACAACCUCA: the “pre-steady-state target cleavage rate” value is 0.117 ± 0.0096. In the case of GGAGACCUAUGAAUACAACGUACUACCACA, the “pre-steady-state target cleavage rate” value came to 0.00353 ± 0.0029. With GGAGACGAUACUAUCACAACCUACUACCUCA, the “pre-steady-state target cleavage rate” value turned out to be 0.221 ± 0.017. Next, GGAGACGAUACUAUACAACCUAGUACCACA: 0.00571 ± 0.0053; GGAGACCAUACUAUACGACCUACUACCUCA: 0.0852 ± 0.016; GGAGAGGAAACUAUACAACGUACUACCUCA: 0.0138 ± 0.0051. The result for GGAGACGAUACUAUACAACCUACUACUCUCA reads 0.244 ± 0.019; that for GGAGAGGAUACUUAUACAACCUACUACCUCA, 0.127 ± 0.012. Next, GGAGACCUAUCUACACAACCUACUACCUCA: 0.072 ± 0.0099; GGAGACCUAUGAAUACAACCUACUACGUCA: 0.00355 ± 0.0021. Consider GGAGACGUUACUAUACAACCUAGUACCUCA, for which the “pre-steady-state target cleavage rate” value was 0.0428 ± 0.0087. Next, GGAGACGAUACUAUACUUCCUACUACCUCA: 0.242 ± 0.016; GGAGACCUAUGAUAACAACCUACUUGGUCA: less than 0.0001; GGAGUCGAUACUAUAGAACCUACUACCUCA: 0.0641 ± 0.0083. The result for GGAGACCUAACUAUACAAGCUACUACCUCA reads 0.206 ± 0.02; that for GGAGUCGAUACUAUACAACGUACUACCUCA, 0.0256 ± 0.0024. The result for GGAGACCAUACUAUACAACCUACCACCUCA reads 0.0975 ± 0.015; that for GGAGAGGUACUAUACAACCUACUACCUCA, 0.089 ± 0.0084. For GGAGUGGACUACUAUACAACCUACUACCUCA, the “pre-steady-state target cleavage rate” value was 0.156 ± 0.01. The result for GGAGAGUGAUACUAUACAACCUACUACCUCA reads 0.227 ± 0.016; that for GGAGAGGAAACUAUACAACCUAGUACCUCA, 0.0133 ± 0.0079; that for GGAGAGGAUACUAUACAGCCUACUACCUCA, 0.132 ± 0.013. In the case of GGAGAGGUUACUAUACAUCCUACUACCUCA, the “pre-steady-state target cleavage rate” value was found to be 0.191 ± 0.016. Next, GGAGUGGAAACUAUACAACCUACUACCACA: 0.129 ± 0.018; GGAGACGAUACUAUACAACCUAGAACCUCA: 0.0145 ± 0.0064. The result for GGAGACCAUACUAUCACAACCUACUACCUCA reads 0.136 ± 0.019. The result for GGAGACGAUACUAUACUACGUACUACCUCA reads 0.0345 ± 0.004.

On to GGAGACCAUAGAAUACAACCUACUACCUCA, for which the “pre-steady-state target cleavage rate” value amounted to 0.0281 ± 0.0057.

With GGAGACGAUACUAUACAACGUUCUACCUCA, the “pre-steady-state target cleavage rate” value turned out to be 0.00469 ± 0.0024.

For the sequence GGAGUGGAUACUAUACAACCUAGCUACCUCA, the “pre-steady-state target cleavage rate” value came out at 0.0643 ± 0.006. As to GGAGACGAUACUAUACAACCUACUACUCA, the “pre-steady-state target cleavage rate” value was determined as 0.125 ± 0.019. As to “GGAGACCUAUGUAUACAACCUACUACCUCU [g2:g19:cont:t1U]”, the “pre-steady-state target cleavage rate” value was 0.0508 ± 0.0069. Next, GGAGACCUUACUAUACAACCUACUACCUCCA: 0.133 ± 0.014; GGAGACCUAUCUAAACAACCUACUACCUGA: 0.0477 ± 0.013. The result for GGAGUGGAUACUAUACAACCUACUACCCUCA reads 0.104 ± 0.013. The result for GGAGACCUAUGAAUACAACCUAUUACCUCA reads 0.00604 ± 0.003.

The record behind these values is the supplement of paper PMC10338343.
